VACV mCherry inh: inhibitors of vaccinia virus infection (mCherry reporter signal); Potency, µM (doses to about 36.5 µM), for the others: top-dose activity change, negative = inhibition, hits mostly inhibitors; 310,000 tested, 0.63% active; Vaccinia virus mCherry reporter infection, fluorescence; calls by dose curve; tested in A549 cells; further: potency means the concentration at half of the fitted maximal effect; on the % scale 0 is the no-effect control and ±100 the full control effect; nearly all actives have a fitted effect of over 35% in size
Vaccinia Venus: vaccinia inhibition (Venus reporter); Vaccinia virus Venus reporter expression, fluorescence; 330,000 tested, 0.46% active; Potency, µM (highest dose often 36.5 µM), for the others: at the top dose activity change, negative = inhibition, hits mostly inhibitors; AID 720580; calls by dose curve; tested in A549 cells; further: potency means the concentration at half of the fitted maximal effect; on the % scale 0 is the no-effect control and ±100 the full control effect; nearly all actives have a fitted effect of over 30% in size
Cycloheximide cs: affects cycloheximide protein synthesis inhibition readout, counter-screen | cell reporter, cycloheximide protein synthesis inhibition counterscreen | AID 2314 | max response, % | 300,000 tested, 12% active; in the data active means max response mostly above about 13%, no sharp cut-off; inactive means mostly below about 14%; further: read at 38.3 µM for the half of the compounds with a filed dose; 0% is about no effect
Marburg entry inh: inhibitors of Marburg virus binding or cell entry | Marburg virus pseudotyped entry inhibition, cell reporter | Potency, µM (doses to about 37.8 µM), inactives show at the top dose activity change, negative = inhibition, actives largely listed as inhibitors | 300,000 tested, 1.8% active; calls by dose curve; tested in HEK293 cells; further: potency means the concentration at half of the fitted maximal effect; on the % scale 0 is the no-effect control and ±100 the full control effect
Shiga toxin inh: Shiga toxin inhibition | Vero cells, Shiga toxin protein synthesis inhibition reporter | 290,000 tested, 9.2% active | AID 2315 | inhibition, % at 38.7 µM; in the data active means inhibition mostly above about 28%, no sharp cut-off; inactive means mostly below about 43%; further: 0% is about no effect
Lassa entry inh: blocks Lassa virus binding to or entry into cells. AID 540256. Lassa virus pseudotype entry inhibition, cell reporter. Potency, µM (highest dose often 37.9 µM), for inactives: at the highest dose activity change, negative = inhibition, actives largely listed as inhibitors. 300,000 tested, 1.2% active; calls by dose curve; tested in HEK293 cells; further: potency means the concentration at half of the fitted maximal effect; on the % scale 0 is the no-effect control and ±100 the full control effect; nearly all actives have a fitted effect of over 50% in size
Numbers without * were called inactive; i = inactive; ? = inconclusive; · = no result shown; [ ] = another dose, or the depositor's remark. The sample as a whole holds a higher share of hits than the screen did.

SMILES	VACV mCherry inh	Vaccinia Venus	Cycloheximide cs	Marburg entry inh	Shiga toxin inh	Lassa entry inh
Cc1ccc(NC(=O)CCCn2c(=S)[nH]c3ccsc3c2=O)cc1C	-9%[7.34 µM]	8%[7.34 µM]	-4	·	-10	·
CCOC(=O)CN1C=C(c2ccc3ccccc3n2)C(C[N+](=O)[O-])c2ccccc21 (centres undefined)	·	-5%	11*	2%	22	9%
Cc1noc(C)c1C(=O)Nc1ccc2ccccc2c1	-14%	-12%	21*	5%[46.1 µM]	34	?
O=C1c2cccc(OCC(=O)N3CCCc4ccccc43)c2CCN1Cc1ccccc1	-15%	-2%	14*	?	20	5%
Cc1cc(C(=O)CSc2nnc(N)s2)c(C)n1Cc1ccco1	-6%	-11%	39*	?	57*	4%
Nc1cccc2c1C(=O)N(CCOc1ccc(F)cc1)C2=O	-13%	-3%	54*	?	140*	?
CCCNC(=O)C(=O)NCC(c1ccc2c(c1)OCO2)N1CCOCC1 (centres undefined)	-6%	-1%	·	·	·	9%[46.1 µM]
Cc1ccc2nc(CSc3nnc(NC(=O)COc4ccccc4)s3)cc(=O)n2c1	-22%	-9%	·	·	·	7%[46.1 µM]
CCc1nnc(NC(=O)c2ccc3ncsc3c2)s1	·	·	18*	·	47*	·
CCc1ccn2cc(-c3ccc4c(c3)OCO4)nc2c1	-22%	-17%	5	?	-24	0.89µM*
O=C(Nc1cc2c(ccc3ccccc32)oc1=O)C1CCCCC1	i	-1%	4	20%	11	-4%
O=C(CN1Cc2ccccc2OC(c2ccsc2)C1)N1CCC(c2nc3ccccc3[nH]2)CC1 (centres undefined)	-17%	-12%	·	·	·	·
COc1ccc(/C=C2\N=C(c3ccccc3Cl)NC2=O)cc1	·	·	34*	·	48	·
Cc1ccccc1C(=O)Nc1nnc(-c2ccc(C(C)(C)C)cc2)s1	-17%	-9%	16*	7%	-9	12%
Cc1ccccc1Nc1nc(-c2sc(NC(=O)c3ccc([N+](=O)[O-])cc3)nc2C)cs1	·	·	16*	-10%	39	·
Oc1ccccc1-c1cc(C(F)(F)F)[nH]n1	·	·	10	·	-6	·
CCn1c(C)nc2cc(C(=O)NNC(=S)Nc3ccccc3)ccc21	-26%	-27%	32*	?	71*	4.5µM*
NC(=O)Cn1nc(-c2ccccc2)nc1-c1ccccc1	-12%	-2%	·	5%	·	1%
CC1=NN(/C(=N\c2nnc(C)s2)Nc2ccc(C(C)(C)C)cc2)[C@H](c2ccc(C)cc2)S1	·	·	10	8.2µM*	27*	-18%
O=C(CSc1nnc(-c2ccccc2O)o1)N1CCOCC1	i	-15%	26*	?	86*	4%[46.1 µM]
CC1CCN(C(=O)CN2C(=O)c3ccccc3S2(=O)=O)CC1	-11%	-11%	1	?	21	7.9µM*
COc1ccc2c(c1)c(CC(=O)Nc1nnc(C3CC3)s1)c(C)n2C(=O)c1ccc(Cl)cc1	?	-10%	8	3.2µM*	-7	?
Oc1ccccc1/C=N/Nc1nc2ccccc2o1	?	?	62*	?	97*	?
Cc1ccsc1/C=N/Nc1ncc(Cl)cc1Cl	·	?	32*	-24%	119*	?
Cc1ccc(NC(=O)CC2CCCC2)c(Br)c1	-10%	-6%	42*	?	93*	29%
SMILES	VACV mCherry inh	Vaccinia Venus	Cycloheximide cs	Marburg entry inh	Shiga toxin inh	Lassa entry inh
CCOC(=O)N1CCN(c2nc(-c3ccc(F)cc3)cs2)CC1	-10%	-7%	23*	?	48*	?
COC(=O)[C@]1(Cc2ccccc2)N[C@H](CN(C)C(=O)Nc2ccc(C(F)(F)F)cc2)[C@@H]2C(=O)N(Cc3ccccc3)C(=O)[C@@H]21	?	10µM*	·	·	·	·
NC(=O)c1ccccc1NC(=O)CCc1ccccc1	·	·	29*	18%	52	?
O=C(/C=C/NNC(=O)c1ccccc1)c1ccc([N+](=O)[O-])cc1	?	-19%	38*	?	87*	·
O=C(CCc1ccccc1)N1CCN(c2ccc(F)cc2)CC1	-6%	-13%	0	7%[46.1 µM]	-14	-4%[46.1 µM]
Cc1ccc2c(C)c(C(=O)N3CCCCC3CO)oc2c1C (centres undefined)	·	·	21*	·	67*	·
Cn1cnnc1SCC(=O)Nc1ccccc1	i	4%	2	·	1	·
COc1ccc(/C(N)=N/OC(=O)c2cccc([N+](=O)[O-])c2)cc1	·	-5%	1	?	26	?
O=C(NC1CC1)c1ccc2c(c1)ncn2C1CCCC1	-2%	-9%	33*	11%	69*	21%
O=C1NC(=Nc2ccc(O)cc2)S/C1=C/c1ccco1	?	?	17*	?	22	4.6µM*
N=c1n(CCN2CCCCC2)c2ccccc2n1CC(O)c1cccc(Br)c1 (centres undefined)	?	?	1	11µM*	-8	?
CCCc1ccc2oc(C(=O)N3CCN(c4cnccn4)CC3)c(C)c2c1	-17%	-15%	12*	?	6	-20%[46.1 µM]
CCOc1ccc(NC(=O)C2CCN(S(=O)(=O)c3c(C)noc3/C=C/c3ccco3)CC2)cc1	-19%	-16%	·	?	·	5%[46.1 µM]
CCOc1cc(OCC)cc(C(=O)Nc2cccc(-c3nc4ccccc4[nH]3)c2)c1	11µM*	11µM*	·	·	·	?
COc1ccc(-c2nc3cc(NC(=O)COc4ccc(C)c(C)c4)ccc3o2)cc1	1%	3%	·	?	·	30%[46.1 µM]
Cn1cnc([N+](=O)[O-])c1Sc1ncnc2nc[nH]c12	-8%	-6%[7.34 µM]	0	18µM*	0	?
Cc1nc(NCc2c(F)cccc2F)sc1-c1ccn(CCN2CCOCC2)n1	-10%	-3%	·	·	·	·
Nc1ccc2nc(-c3ccc(O)cc3)sc2c1	22%	11%	·	·	·	?
COc1ccc(NC(=O)Nc2cccc(C)n2)c(OC)c1	-20%	-23%	33*	26%[46.1 µM]	39*	24%[46.1 µM]
Nc1ccc(-c2nc3ccc(C(=O)O)cc3s2)cc1	-13%	2%	-8	0.46µM*	-20	0.46µM*
O=C(N/N=C/c1cc(Cl)c(O)c(Cl)c1)c1cc2c(ccc3ccccc32)o1	·	·	37*	·	158	·
CSc1ccccc1OCc1cc(C(=O)N(C)Cc2cc(C)[nH]n2)no1	-16%	-19%	28*	18%[46.1 µM]	63	?
COc1cc(CN2CCCC(c3nc(-c4ccncc4)ncc3-c3ccccc3)C2)ccc1O (centres undefined)	-12%	0%	·	·	·	·
CCC(=O)N1c2ccccc2CC1C(=O)NCc1ccccc1Cl (centres undefined)	2%	7%	·	·	·	1%[46.1 µM]
C/C(=N\Nc1nc2ccccc2[nH]1)c1ccc([N+](=O)[O-])cc1	i	-8%	7	-1%[46.1 µM]	-8	?
O=C(NCCCc1ccccc1)c1ccc([N+](=O)[O-])cc1Cl	-21%	-12%	29*	?	29*	-2%[46.1 µM]
Cc1ccc2c(c1)CC1(CN2C)C(=O)NC(=O)N(c2cc(C)ccc2C)C1=O (centres undefined)	·	·	-3	7%	17	0%
CCCCN(C(=O)CN1C(=O)C2CCCCC2C1=O)c1c(N)n(CCCC)c(=O)[nH]c1=O (centres undefined)	-5%	5%	·	3%[46.1 µM]	·	3%
